# Reference: PubChem BioAssay (EPA / NIEHS)
# Calls of active or inactive are those of the source. Rule for the calls: active = hit-call score of the fitted dose curve at least 0.9, where 1 is the maximum; inactive = score below 0.9.
# Columns and labels:
# [1] = read-out: Interferon-gamma inducible Protein 10 (IP10), CXCL10 (gene 3627); assay: BSK_hDFCGF_IP10: BioMAP Diversity Plus: hDFCGF Assay for Interferon-gamma inducible Protein 10 (IP10) Biomarker Activity (AID 2283053); details: primary human foreskin fibroblasts; actives raise or lower the signal
# In short: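 ELISA read-out of IP-10 (CXCL10) from primary human skin fibroblasts, 24 h after compound addition. Gain or loss of signal versus DMSO baseline, bidirectional curve fitting.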
# [2] = read-out: Urokinase-type plasminogen activator receptor (uPAR), PLAUR (gene 5329); assay: BSK_CASM3C_uPAR: BioMAP Diversity Plus: CASM3C Assay for Urokinase-type plasminogen activator receptor (uPAR) Biomarker Activity (AID 2283054); details: primary human coronary artery smooth muscle cells; actives raise or lower the signal;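 note: cell-surface uPAR protein level quantified by ELISA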
# [3] = read-out: Vascular cell adhesion molecule 1 (VCAM1), VCAM1 (gene 7412); assay: BSK_CASM3C_VCAM1: BioMAP Diversity Plus: CASM3C Assay for Vascular cell adhesion molecule 1 (VCAM1) Biomarker Activity (AID 2283055); details: primary human coronary artery smooth muscle cells; actives raise or lower the signal;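 note: VCAM-1 protein level quantified by ELISA on the cells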
# [4] = read-out: Epidermal growth factor receptor (EGFR), EGFR (gene 1956); assay: BSK_hDFCGF_EGFR: BioMAP Diversity Plus: hDFCGF Assay for Epidermal growth factor receptor (EGFR) Biomarker Activity (AID 2283057); details: primary human foreskin fibroblasts; actives raise or lower the signal
# In short: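 ELISA readout of EGFR on human dermal fibroblasts (primary foreskin cells), 24 h post-dosing; bidirectional curve fit vs DMSO baseline, gain or loss of signal scored.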
# [5] = read-out: Interleukin-8 (IL8), CXCL8 (gene 3576); assay: BSK_hDFCGF_IL8: BioMAP Diversity Plus: hDFCGF Assay for Interleukin-8 (IL8) Biomarker Activity (AID 2283058); details: primary human foreskin fibroblasts; actives raise or lower the signal
# In short: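 ELISA read-out of IL-8 from primary human foreskin fibroblast cultures taken 24 h after dosing; values are bidirectional fits relative to DMSO vehicle.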
# [6] = BSK_hDFCGF_Proliferation: Cell Proliferation Assessment in the BioMAP Diversity Plus: hDFCGF Assay (AID 2283059); details: primary human foreskin fibroblasts;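 note: curves fitted for both rise and fall of signal versus DMSO baseline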
# In short: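 Steps: dose primary human dermal fibroblasts (foreskin); […] fix in 10% TCA; stain with 0.1% SRB; read 560 nm; fit gain or loss of signal against DMSO.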
# [7] = read-out: Macrophage colony-stimulating factor (MCSF), CSF1 (gene 1435); assay: BSK_hDFCGF_MCSF: BioMAP Diversity Plus: hDFCGF Assay for Macrophage colony-stimulating factor (MCSF) Biomarker Activity (AID 2283060); details: primary human foreskin fibroblasts; actives raise or lower the signal
# In short: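 ELISA read-out of M-CSF in human dermal foreskin fibroblast cultures, 24 h after chemical dosing; gain or loss of signal fitted bidirectionally relative to DMSO baseline.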
# [8] = BSK_hDFCGF_SRB: Viability Assessment in the BioMAP Diversity Plus: hDFCGF Assay (AID 2283061); details: primary human foreskin fibroblasts;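 note: cells exposed to compound for 24 h before the read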
# In short: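 Primary human foreskin fibroblasts; 24 h post-dose; fixed 10% TCA, stained 0.1% SRB, A560 read; total protein as overt cytotoxicity measure; curves fit bidirectionally vs DMSO control.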
# [9] = read-out: TIMP metallopeptidase inhibitor 1 (TIMP1), TIMP1 (gene 7076); assay: BSK_hDFCGF_TIMP1: BioMAP Diversity Plus: hDFCGF Assay for TIMP metallopeptidase inhibitor 1 (TIMP1) Biomarker Activity (AID 2283062); details: primary human foreskin fibroblasts; actives raise or lower the signal
# In short: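 ELISA readout of TIMP-1 from human dermal foreskin fibroblast cultures 24 h post-dosing. Curves were fitted in both directions against DMSO baseline, with SRB total-protein staining in parallel cultures as a cytotoxicity check.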
# [10] = read-out: Monokine induced gamma interferon (MIG), CXCL9 (gene 4283); assay: BSK_hDFCGF_MIG: BioMAP Diversity Plus: hDFCGF Assay for Monokine induced gamma interferon (MIG) Biomarker Activity (AID 2283063); details: primary human foreskin fibroblasts; actives raise or lower the signal
# In short: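 Fibroblasts (human foreskin, primary) dosed, 24 h, MIG by ELISA; fit bidirectional vs DMSO.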
# [11] = read-out: Vascular cell adhesion molecule 1 (VCAM1), VCAM1 (gene 7412); assay: BSK_hDFCGF_VCAM1: BioMAP Diversity Plus: hDFCGF Assay for Vascular cell adhesion molecule 1 (VCAM1) Biomarker Activity (AID 2283065); details: primary human foreskin fibroblasts; actives raise or lower the signal;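 for AC50: VCAM-1 protein level quantified by ELISA after 24 h chemical exposure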
# In short: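 ELISA read-out of VCAM-1 on human skin fibroblasts, 24 h post-dose; gain or loss of signal fitted bidirectionally against DMSO baseline.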
# [12] = read-out: Plasminogen activator inhibitor-1 (PAI1), SERPINE1 (gene 5054); assay: BSK_hDFCGF_PAI1: BioMAP Diversity Plus: hDFCGF Assay for Plasminogen activator inhibitor-1 (PAI1) Biomarker Activity (AID 2283066); details: primary human foreskin fibroblasts; actives raise or lower the signal
# In short: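 ELISA readout of PAI-1 from primary human skin fibroblast cultures, 24 h after compound addition. Gain or loss of signal was fitted bidirectionally against DMSO baseline.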
# [13] = read-out: Intercellular Adhesion Molecule 1 (ICAM1), ICAM1 (gene 3383); assay: BSK_KF3CT_ICAM1: BioMAP Diversity Plus: KF3CT Assay for Intercellular Adhesion Molecule 1 (ICAM1) Biomarker Activity (AID 2283067); details: primary human keratinocytes with fibroblasts; actives raise or lower the signal
# In short: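 ELISA readout of ICAM-1; KF3CT human skin co-culture (keratinocytes + foreskin fibroblasts), 24 h post-dose; gain/loss fit vs DMSO baseline.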
# [14] = read-out: Interferon-gamma inducible Protein 10 (IP10), CXCL10 (gene 3627); assay: BSK_KF3CT_IP10: BioMAP Diversity Plus: KF3CT Assay for Interferon-gamma inducible Protein 10 (IP10) Biomarker Activity (AID 2283068); details: primary human keratinocytes with fibroblasts; actives raise or lower the signal
# In short: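 KF3CT co-culture (keratinocytes + foreskin fibroblasts), 24 h compound, IP-10 by ELISA; bidirectional fit vs DMSO baseline.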
# [15] = BSK_KF3CT_SRB: Viability Assessment in the BioMAP Diversity Plus: KF3CT Assay (AID 2283069); details: primary human keratinocytes with fibroblasts;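 note: total protein by sulforhodamine B staining as a cytotoxicity measure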
# In short: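 Cytotoxicity was gauged by SRB staining (0.1% SRB, 10% TCA fixation, 560 nm) of parallel cultures at 24 h. The cells were primary human skin keratinocytes co-cultured with fibroblasts, and activity was fitted in both directions against DMSO.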
# [16] = read-out: Interleukin-1 alpha (IL1a), IL1A (gene 3552); assay: BSK_KF3CT_IL1a: BioMAP Diversity Plus: KF3CT Assay for Interleukin-1 alpha (IL1a) Biomarker Activity (AID 2283070); details: primary human keratinocytes with fibroblasts; actives raise or lower the signal
# In short: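 IL-1a was detected by ELISA 24 h after chemical treatment of a co-culture of human skin keratinocytes and foreskin fibroblasts. Gain or loss of signal was fitted against the DMSO baseline.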
# [17] = read-out: Transforming growth factor beta 1 (TGFb1), TGFB1 (gene 7040); assay: BSK_KF3CT_TGFb1: BioMAP Diversity Plus: KF3CT Assay for Transforming growth factor beta 1 (TGFb1) Biomarker Activity (AID 2283072); details: primary human keratinocytes with fibroblasts; actives raise or lower the signal
# In short: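 Read-out: ELISA for TGF-b1 in keratinocyte/foreskin fibroblast human skin co-culture, 24 h after dosing; bidirectional curve fit vs DMSO baseline; gain or loss of signal scored.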
# [18] = read-out: Matrix Metallopeptidase 1 (MMP1), MMP1 (gene 4312); assay: BSK_hDFCGF_MMP1: BioMAP Diversity Plus: hDFCGF Assay for Matrix Metallopeptidase 1 (MMP1) Biomarker Activity (AID 2283064); details: primary human foreskin fibroblasts; actives raise or lower the signal
# In short: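 MMP1 levels quantified by ELISA 24 h after dosing human dermal fibroblast cultures, with parallel SRB total-protein staining for overt cytotoxicity. Data fitted in both directions against DMSO baseline.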
# [19] = read-out: TIMP metallopeptidase inhibitor 2 (TIMP2), TIMP2 (gene 7077); assay: BSK_KF3CT_TIMP2: BioMAP Diversity Plus: KF3CT Assay for TIMP metallopeptidase inhibitor 2 (TIMP2) Biomarker Activity (AID 2283071); details: primary human keratinocytes with fibroblasts; actives raise or lower the signal
# In short: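 ELISA readout of TIMP-2 in keratinocyte plus foreskin fibroblast co-cultures (human skin primary cells), 24 h post-dose. Gain or loss of signal fitted relative to DMSO.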
smiles,measurement,setting,value
C=CCc1cc(S(=O)(=O)c2ccc(O)c(CC=C)c2)ccc1O,AC50,[1],29 µM (active)
same,AC50,[2],21.7 µM (active)
same,AC50,[3],35.7 µM (active)
same,outcome,[4],inactive
same,AC50,[5],34.4 µM (active)
same,AC50,[6],9.21 µM (active)
same,AC50,[7],27 µM (active)
same,AC50,[8],14.8 µM (active)
same,AC50,[9],26.4 µM (active)
same,AC50,[10],30.7 µM (active)
same,AC50,[11],15 µM (active)
same,AC50,[12],10.2 µM (active)
same,AC50,[13],23.7 µM (active)
same,AC50,[14],13.8 µM (active)
same,AC50,[15],26.5 µM (active)
same,AC50,[16],30 µM (active)
same,outcome,[17],inactive
CCCCCCCCN(C)C,outcome,[1],inactive
same,outcome,[2],inactive
same,outcome,[3],inactive
same,outcome,[4],inactive
same,outcome,[5],inactive
same,outcome,[6],inactive
same,outcome,[7],inactive
same,outcome,[8],inactive
same,outcome,[10],inactive
same,outcome,[18],inactive
same,outcome,[11],inactive
same,outcome,[12],inactive
same,outcome,[13],inactive
same,outcome,[14],inactive
same,outcome,[15],inactive
same,outcome,[16],inactive
same,outcome,[17],inactive
FC(F)(F)COC(OCC(F)(F)F)OCC(F)(F)F,outcome,[1],inactive
same,outcome,[2],inactive
same,outcome,[3],inactive
same,outcome,[4],inactive
same,outcome,[5],inactive
same,outcome,[6],inactive
same,outcome,[7],inactive
same,outcome,[8],inactive
same,outcome,[10],inactive
same,outcome,[18],inactive
same,outcome,[11],inactive
same,outcome,[12],inactive
same,outcome,[13],inactive
same,outcome,[14],inactive
same,outcome,[15],inactive
same,outcome,[16],inactive
same,outcome,[19],inactive
